# Results published in PMC5540273 (PLoS ONE, 2017).
# Legend:
# Conditions in all cases: concentration: 1 μM, replicates: in singlicate; n = 1
# [1] = system: PDGFRB
# [2] = system: PDPK1
# [3] = system: PFTAIRE2
# [4] = system: T1, PFTK1
# T1 construct: gene CDK14
# [5] = system: PHKG1
# [6] = system: PHKG2
# [7] = system: PIK3C2B
# [8] = system: PIK3C2G
# [9] = system: PIK3CA
# [10] = system: PIK3CB
# 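Further: KINOMEscan kinase panel screen.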
Structure (SMILES),%Inh [1],%Inh [2],%Inh [3],%Inh [4],%Inh [5],%Inh [6],%Inh [7],%Inh [8],%Inh [9],%Inh [10]
CCc1nc(-c2cccc(C)c2)c(-c2ccnc(NC(=O)c3ccccc3)c2)s1,0%,0%,17%,10%,0%,0%,14%,49%,0%,29%
COc1cc2c(Nc3cccc(NC(=O)c4ccccc4)c3)ncnc2cc1OCCCN1CCOCC1 [GSK223810],85%,100%,16%,0%,5%,12%,0%,0%,0%,0%
Fc1ccc(Nc2nccc(-c3c(-c4ccc(Cl)cc4)nn4ncccc34)n2)cc1F [GW829058],44%,12%,4%,10%,7%,0%,6%,29%,25%,50%
CCn1c(-c2ccncc2)nc2cnccc21 [SB-735216],1%,0%,0%,3%,3%,0%,19%,0%,0%,0%
FC(F)(F)c1ccc(-c2nn3ncccc3c2-c2ccnc(Nc3cccc(C(F)(F)F)c3)n2)cc1 [GW828205],9%,0%,0%,48%,9%,0%,0%,0%,0%,0%
Oc1ccc2ncnc(Nc3ccc(OCc4ccccc4)cc3)c2c1 [GI262866],21%,0%,13%,29%,0%,0%,0%,0%,0%,0%
COC(=O)c1c(-c2ccccc2)c2cc(Cl)ccc2c(=O)n1Cc1ccc(S(C)(=O)=O)cc1,78%,16%,0%,11%,4%,0%,10%,24%,10%,21%
O=C(CCO)NCCn1ccc2ncnc(Nc3ccc(Oc4cccc(C(F)(F)F)c4)c(Cl)c3)c21,0%,0%,0%,19%,0%,3%,0%,0%,0%,0%
